Holding throughout (assay): NCI-60 one-dose screen, 48 h (100 = growth as untreated, 0 = no growth, -100 = all killed)
Conditions in all cases: 10 µM unless noted

For assay [1], the system named is NCI-H23 lung.
The subject of assay [2] is NCI-H226 lung.
Assay [3] concerns NCI-H322M lung.
In assay [4] the test system is HOP-62 NSCLC.
Assay [5] has as its system NCI-H460 lung.
Assay [6] concerns HOP-92 NSCLC.
Assay [7] concerns NCI-H522 lung.
In assay [8] the test system is A549/ATCC NSCLC.
Assay [9] has as its system 786-0 renal.
The test system of assay [10] is COLO 205 colon.
Assay [11] relates to DU-145 prostate.
For assay [12], the system named is K-562 leukemia.
The subject of assay [13] is MALME-3M melanoma.
Assay [14] concerns MDA-MB-231 breast.
Assay [15] has as its system SF-268 CNS.
Assay [16] has as its system SF-295 CNS.
The subject of assay [17] is SF-539 CNS.
For assay [18], the system named is UACC-257 melanoma.
Assay [19] concerns M14 melanoma.

Compounds without any hit were thinned out: in the full panel of roughly 83,000, 20% have a hit.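 Single-dose data. Exposure time 48 hours. Values below 10 considered active.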 Unmarked numbers belong to inactive results. Activity calls are given as the source filed them.

On to `CCN(CC)CCCCCCNc1cc(OC)cc2cccnc12`, for which the growth in assay [1] is 85.5%; in [2], 97.4%; in [3], 96%; in [4], 92.1%; in assay [5] it was 32.6%; in [6], 85.2%. The growth in assay [7] is 5.26% (active); in assay [8], 80.3%; in assay [9] it was -50.7% (active); in assay [10], -68.9% (active); in [11] it was 40.8%; in assay [12] it was -47.8% (active). Moreover, the growth is -77.4% (active) in assay [13]; 32.6% in [14]; 79.3% in [15]; 86.5% in [16]; 68.5% in [17]; 115% in assay [18]. In addition, the growth in assay [19] was -28.7% (active).

Turning to `COc1cc(-c2cc(=O)oc3cc(O)ccc23)cc(OC)c1OC`, the growth is 88.1% in [1]; 87.3% in [2]; 96.7% in assay [3]; 87.6% in assay [4]; 69.5% in [5]; 54.2% in [6]. Moreover, the growth was 80.2% in assay [7]; 90.1% in [8]; 99.7% in assay [9]; 99.4% in assay [10]; 96.3% in assay [11]; 66.2% in [12]. Besides, the growth in assay [13] was 90.1%; in assay [14] it was 89.3%; in assay [15], 88.7%; in assay [16] it was 93.4%; in assay [17], 93.4%; in [18], 99.3%. Also, in [19], the growth is 98.3%.

For the molecule `Clc1cc(Cl)cc(N2N=C(c3cccc(Nc4ccncc4)c3)CC2c2ccccc2)c1` (configuration not stated), the growth in assay [1] was 82.8%; in assay [2], 93.1%; in [3], 78%; in [4] it was 43.6%; in assay [5] it was -76.1% (active); in assay [6], 55.7%. Further, the growth is 65.2% in assay [7]; 45.5% in [8]; 86.3% in assay [9]; -49.7% (active) in [10]; 35.7% in assay [11]; 0.584% (active) in assay [12]. Further, the growth is 32.7% in [13]; 58.1% in assay [14]; 84.3% in assay [15]; 9.59% (active) in assay [16]; 80.9% in assay [17]; 84.7% in assay [18]. The growth in assay [19] is 64.1%.

In the case of `O=C1Nc2ccccc2/C1=C\c1cccc(/C=C2/C(=O)Nc3ccccc32)n1`, the growth is -15.9% (active) in assay [1]; 2.74% (active) in [2]; -70.8% (active) in assay [3]; -61.3% (active) in [4]; -60.9% (active) in assay [5]; -31.7% (active) in assay [6]. Moreover, the growth was 10% in [7]; 6.25% (active) in assay [8]; -84.4% (active) in assay [9]; -85.7% (active) in assay [10]; -90.2% (active) in assay [11]; -24.1% (active) in assay [12]. For the same molecule, the growth in assay [13] is -40.3% (active); in [14] it was -52.3% (active); in [15], -67.1% (active); in assay [16], -81% (active); in [17] it was -73.4% (active); in assay [18] it was -65.8% (active). For the same molecule, in assay [19], the growth is -69.2% (active).

In the case of `CC1(C)CN(Cc2ccccc2)CCN1Cc1ccccc1`, the growth in [1] was 104%; in assay [2], 95%; in assay [3], 103%; in assay [4], 108%; in assay [5], 106%; in assay [6] it was 96.3%. The growth in assay [7] was 91.8%; in [8], 89.5%; in assay [9] it was 99.6%; in assay [10] it was 112%; in assay [11], 114%; in assay [12], 98.8%. Besides, the growth in assay [13] is 116%; in [14], 101%; in assay [15], 105%; in [16] it was 101%; in assay [17] it was 107%; in assay [18] it was 89.1%. Moreover, the growth in assay [19] is 107%.

Regarding `CC(C)CN(C(=O)c1ccc(Cl)cc1)c1c(N)n(CC(C)C)c(=O)[nH]c1=O`, the growth in assay [1] was 95.8%; in assay [2], 98.7%; in [3] it was 103%; in assay [4] it was 90.6%; in assay [5], 88.4%; in assay [6], 80.6%. In addition, the growth in assay [7] is 98.8%; in assay [8], 98.8%; in assay [9], 91.4%; in [10] it was 122%; in assay [11], 112%; in [12], 103%. The growth in assay [13] was 102%; in [14] it was 96.1%; in assay [15], 92.3%; in assay [16] it was 84.7%; in assay [17], 43.7%; in assay [18], 103%. Also, the growth in [19] is 109%.

As to `COc1ccc(/C=N/NC(=O)c2cccc3cc[nH]c23)cc1O`, the growth in [1] is 55.7%; in assay [2], 90.4%; in [3] it was 49.8%; in [4], 36.3%; in [5] it was 7.44% (active); in assay [6], 57.2%. Further, the growth is 54.8% in assay [7]; 50.5% in assay [8]; 30.9% in assay [9]; 55.7% in [10]; 28.3% in assay [11]; 27.8% in assay [12]. In addition, the growth in [13] is 43%; in assay [14], 55.2%; in [15], 53%; in assay [16], -20.3% (active); in assay [17], -18.8% (active); in assay [18], 47.3%. In assay [19], the growth was 0.307% (active).

Turning to `CN1CCN(c2c(F)cc(NC3=C(Cl)C(=O)c4ncccc4C3=O)cc2F)CC1`, the growth is 82.8% in assay [1]; 97.1% in assay [2]; 108% in [3]; 111% in assay [4]; 107% in assay [5]; 41% in assay [6]. The growth in assay [7] was -9.58% (active); in [8] it was 109%; in assay [9] it was 101%; in assay [10], 64.7%; in [11], 103%; in assay [12], 2.2% (active). Moreover, the growth is -6.37% (active) in assay [13]; 84.2% in assay [14]; 93.3% in assay [15]; 117% in assay [16]; 98.1% in assay [17]; 69.3% in assay [18]. Also, the growth in assay [19] was 76.5%.

These data come from PubChem BioAssay (NCI).
